# Compounds with a hit are over-represented: about 9.2% of the library has one in this group of screens.
# SMN2 splice enh – increases expression of the SMN2 splice variant | HEK293 SMN2-luciferase splicing reporter, luminescence, 30-36 h | Potency, µM (titrated, usually from 46.1 µM), inactives show at the top dose activity change, positive = activation, hits mostly activators | 210,000 tested, 2.8% active; further: % of control where 0% means no effect; nearly all actives have a fitted effect of over 55% in size
#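 HEK293 cells carry an SMN2 […]–luciferase reporter in which exon 7 inclusion puts luciferase in frame. Cells were plated 10-12 h before compound addition, then incubated 30-36 h at 37C. ONE-Glo luminescence was read; sodium butyrate at 4.5 mM final served as control.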
# NPC1 prom act – activates the NPC1 promoter. AID 485313. Huh7 NPC1 promoter luciferase reporter, 24 h. Potency, µM (highest dose often 9.22 µM), without a hit: top-dose activation, most hits filed as activators. 320,000 tested, 2.4% active; further: % of control where 0% means no effect; nearly all actives have a fitted effect of over 60% in size
#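 Huh7 reporter cells (NPC1 promoter driving luciferase) are dosed with compound for 24 h at 37 °C, 5% CO2; luciferase detection reagent is then added and luminescence measured after 10 min at ambient temperature.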
# FLuc counter – inhibits or activates purified firefly luciferase, miR-21 counter-screen; purified FLuc, Km substrates, luminescence inhibition; 360,000 tested, 6.9% active; Potency, µM (titrated, usually from 57.5 µM), for the others: at the highest dose activity change, negative = inhibition, hits mostly inhibitors; AID 588342;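 further: plate controls were vehicle for no effect and reference inhibitor for full effect; nearly all actives have a fitted effect of over 55% in size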
# Target sequence (P08659 whole entry, looked up): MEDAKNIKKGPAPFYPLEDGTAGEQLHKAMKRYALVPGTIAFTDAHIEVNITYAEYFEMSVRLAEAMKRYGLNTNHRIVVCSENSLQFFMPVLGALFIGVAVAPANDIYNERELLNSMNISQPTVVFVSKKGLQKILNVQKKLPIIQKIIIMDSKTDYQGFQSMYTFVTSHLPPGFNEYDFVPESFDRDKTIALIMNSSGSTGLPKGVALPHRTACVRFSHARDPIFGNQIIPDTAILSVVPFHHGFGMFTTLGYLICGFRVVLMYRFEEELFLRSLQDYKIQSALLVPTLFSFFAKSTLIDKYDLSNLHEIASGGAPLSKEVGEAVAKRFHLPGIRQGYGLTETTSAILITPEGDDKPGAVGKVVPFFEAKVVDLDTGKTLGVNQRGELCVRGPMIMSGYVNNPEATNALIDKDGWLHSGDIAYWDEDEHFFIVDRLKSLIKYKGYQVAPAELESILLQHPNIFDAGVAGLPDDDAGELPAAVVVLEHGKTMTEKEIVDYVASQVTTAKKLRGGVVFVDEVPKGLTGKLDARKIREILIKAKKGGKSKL
#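 Purified P. pyralis luciferase (10nM final) with 10uM D-luciferin and 10uM ATP (Km levels) in 50mM Tris acetate pH 7.5, 10mM Mg acetate, 0.01% Tween-20, 0.05% BSA; qHTS 6-point titration, ~60 µM downward; luminescence read.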
# ELG1 DNA repair – inhibitors of ELG1-dependent DNA repair in HEK293T cells; HEK293T ELG1-luciferase reporter, luminescence, 16 h; DNA damage induced by 5-fluorouridine; Potency, µM (series often up to 46.1 µM), for inactives: at the top dose activity change, negative = inhibition, usual class: inhibitors; 330,000 tested, 2.3% active; AID 504467; further: on the % scale 0 is the no-effect control and ±100 the full control effect; nearly all actives have a fitted effect of over 55% in size
#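 Quantitative HTS, concentration-response format. 2,000 cells/well co-treated with 5-fluorouridine and compound, 16 hr in 5% CO2 at 37 °C; ONE-Glo luminescence read after 30 min.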
# ELG1 genotoxic – inducers of genotoxicity in HEK293T ELG1-luciferase cells. 330,000 tested, 1.3% active. HEK293T ELG1-luciferase reporter, luminescence, 16 h. Potency, µM (titrated, usually from 46 µM), for the others: at the top dose activity change, positive = activation, most hits filed as activators; further: % of control where 0% means no effect; nearly all actives have a fitted effect of over 60% in size
#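 After overnight (16 hr) compound treatment at 37 °C, ELG1-luciferase HEK293T cells were lysed with ONE-Glo; luminescence quantified 30 min later at room temperature.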
# Rab9 promoter act – activates the Rab9 promoter | Huh7 Rab9 promoter-luciferase reporter, luminescence, 24 h | 320,000 tested, 2.8% active | Potency, µM (top dose mostly 9.22 µM), without a hit: at the highest dose activation, negative = inhibition, hits mostly activators; further: % of control where 0% means no effect; nearly all actives have a fitted effect of over 60% in size
#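 Measured in stably transfected Huh7 cells bearing a Rab9 promoter–luciferase construct: 24 h compound treatment at 37 °C, followed by luminescence detection.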
# * = called active by the depositor; ? = inconclusive; nt = not tested or not shown; [ ] = another dose, or the depositor's remark. The call rests on the fitted dose curve; in most records, active means well fitted curve in the direction sought with a large enough effect; inconclusive means small, poorly fitted or top-dose-only effect, or another doubt; inactive means no such curve, though single readings can be large; an effect the other way counts as inactive or inconclusive. Potency means the concentration at half of the fitted maximal effect.
SMILES,SMN2 splice enh,NPC1 prom act,FLuc counter,ELG1 DNA repair,ELG1 genotoxic,Rab9 promoter act
Cc1cccc(C(=O)Nc2cccc(C(=O)OCc3cc(=O)n4ccsc4n3)c2)c1,nt,nt,-7%,nt,nt,nt
O=C(CCc1nnc(C2(c3ccc(Cl)cc3)CCC2)o1)NC1CC1,nt,-1%,-15%,-16%,0%,14%
CC(=O)Nc1ccc(-c2nc3ccc(NC(C)=O)cc3o2)cc1,nt,2.5µM*,?,?,?,2µM*
O=C(CC(Nc1ccccc1Cl)C(=O)OCC(=O)c1cccs1)c1ccccc1 (stereo not given),-8%,5%,-18%,?,?,15%
CN(C)S(=O)(=O)c1ccc(Nc2ccc(-c3ccc4c(c3)OCCO4)nn2)cc1,2%,-5%,6.7µM*,26%,3%,9%
CC(C)(C)c1ccc(/C=C/C(=O)Nc2nncs2)cc1,?,0.79µM*,0.95µM*,?,2.6µM*,0.71µM*
CCOc1c2ccc(C(=O)N[C@H](C)C3CCCCC3)cc2nn1CCOC,12%,-3%,2%,-3%,-1%,3%
O=C(CSc1ccccc1F)NNC(=O)c1cncc(Br)c1,nt,nt,nt,?,0%,nt
Cc1ccc(/C(N)=N/OC(=O)Cc2ccccc2)cc1,20%,18%,19µM*,?,?,1%
Fc1ccc(-c2ncc3ccccn23)cc1,nt,0%,-15%,?,7%,0%
CCOC(=O)Cc1csc(NC(=O)c2ccc(F)cc2)n1,nt,-3%,?,?,-4%,0%
COc1ccc(NC(=O)COC(=O)COc2cccc3c2OC(C)(C)C3)cc1,nt,1%,4%,4%,-3%,-3%
CCc1ccccc1NC1=NCC(=O)N1Cc1ccc(OC)cc1,nt,-2%,1%,10%,3%,9%
Cc1ccc(Oc2ccc(-c3nc(N)nc(N)n3)cc2)cc1,-10%,-3%,?,2%,16%,-3%
CCOC(=O)c1ccc(-c2ccc(CO)o2)cc1,7.9µM*,1.1µM*,11µM*,?,?,1.6µM*
COc1cccc(-c2cc(C(=O)Nc3c(C)nn(Cc4ccccc4)c3C)no2)c1,-55%,-5%,1%,21µM*,-20%,-13%
CCc1ccc(NC2=NCC(c3ccccc3)S2)cc1 (stereo not given),14µM*,?,7.6µM*,?,?,?
CCOc1ccccc1N1CC(c2nc3ccccc3n2CCCOc2ccccc2OC)CC1=O (stereo not given),23%,nt,17µM*,nt,nt,nt
S=C(NCCc1ccccn1)NC1CCCCC1,11µM*,?,?,?,?,?
C/C(=N\NS(=O)(=O)c1ccc([N+](=O)[O-])cc1)c1ccc2c(c1)OCO2,nt,-3%,-2%,4%,2%,6%
COc1cc(NC(=O)c2cc([N+](=O)[O-])ccc2NC(=O)CNCc2ccccn2)cc(OC)c1,nt,-3%,-1%,6.5µM*,-9%,-3%
COCCN(C(=O)Cn1c(C(F)(F)F)nc2ccccc21)c1c(N)n(Cc2ccccc2)c(=O)[nH]c1=O,nt,0%,3%,11%,3%,-2%
O=C(N/C(=C/c1cccc(Br)c1)c1nc(=S)[nH][nH]1)c1ccccc1,3%,-1%,6.7µM*,?,12%,7%
Cc1cc(-c2ccccc2)nc(N/N=C/c2ccc(O)cc2)n1,nt,12%,1.5µM*,-4%,-2%,0%
C=C(C(=O)OCC)C(=O)c1ccccc1,10%,nt,nt,nt,nt,nt
SMILES,SMN2 splice enh,NPC1 prom act,FLuc counter,ELG1 DNA repair,ELG1 genotoxic,Rab9 promoter act
CC(C)CCNC(=O)COC(=O)/C=C/c1ccc2ccccc2n1,-24%,1%,-10%,0%,-2%,3%[1.84 µM]
COc1cccc(C(=O)C2CCCN(C(=O)c3cccc(C#CC(C)(C)O)c3)C2)c1 (stereo not given),-20%,-1%,-18%,16µM*,-3%,-8%
CC(CCc1ccccc1)NC(=O)c1ccccc1 (stereo not given),-13%,5%,-1%,14%,3%,0%
Cc1ccccc1-c1nnc(NC(=O)CSc2nc3ccccc3s2)s1,-14%,1%,1%,12%,1%,-6%
O=C(N/N=C/c1ccc(F)cc1)c1cc(-c2ccccn2)nc2ccccc12,nt,-9%,-19%,0%,2%,-3%
Cn1c(=O)n(C)c2cc(NS(=O)(=O)c3ccccc3)ccc21,nt,-4%,3%,?,18µM*,4%
COc1cc(S(=O)(=O)N2CCN(C(=O)c3ccccc3)CC2)c(OC)cc1Br,nt,-6%,6%,-4%,-5%,-3%
Cc1ccc(Cn2ccc(NC(=O)c3nn(C)cc3Cl)n2)cc1,15%,?,21µM*,?,12%,?
CCOC(=O)c1[nH]c2ccc(OC)cc2c1NC(=O)/C=C/c1ccc2c(c1)OCO2,?,10%,-1%,3%,?,1%
Cn1cccc1/C=N/NC(=O)Cc1ccccc1,nt,-2%,-9%,14%,0%,9%
Cc1cc(O)c(-c2n[nH]c3c2C(c2cccc(O)c2)N(Cc2cccnc2)C3=O)cc1Cl (stereo not given),20µM*,-4%,8%,?,3%,2%
Clc1ccccc1OCc1nc(-c2ccncc2)no1,13µM*,2.8µM*,11µM*,?,?,2µM*
S=C(N/N=C/c1ccccc1Cl)Nc1ccccc1,28%,?,19µM*,11µM*,0%,?
Cn1c(N)c(C(=O)CSc2ccc3c(c2)OCCO3)c(=O)n(C)c1=O,-20%,-1%,?,?,-7%,6%
Cc1cc(/C=C2/NC(=O)N(c3ccccc3)C2=O)c(C)n1C(C)C,10µM*,3.2µM*,4.8µM*,?,?,1.6µM*
C=CCC1(CC=C)CCCN1C(=O)C1CCC(=O)N(CCc2ccc(OC)cc2)C1 (stereo not given),nt,2.5µM*,11µM*,?,?,2.5µM*
O=C(CCc1nnc(CCCc2ccccc2)o1)NC(C1CC1)C1CC1,14µM*,?,12µM*,?,21µM*,2.8µM*
Cc1cccc2c1cnn2C(=O)Nc1ccccc1Cl,nt,?,1.7µM*,?,?,?
CCc1ccc(C(=O)/C=C/c2ccc([N+](=O)[O-])o2)cc1,-92%,-11%,11µM*,?,?,-29%
Cc1ccccc1C(=O)Oc1cc(N)n(S(C)(=O)=O)n1,7%,4%,?,?,2%,-8%
CCOC(=O)N1CCC(N2Cc3cccc(C(=O)NCc4ccc(C)cc4)c3C2=O)CC1,-11%,-4%,-1%,16µM*,-5%,-3%
COc1cc(OC)c(OC)cc1/C=C/C(=O)c1ccc(NS(=O)(=O)c2ccc(C)cc2)cc1,-71%,-2%,2%,15µM*,-4%,-10%
Cc1cc(CNC(=O)COC(=O)c2ccc(Cl)c(N)c2)cc(C)c1O,nt,15%,1%,-2%,-1%,-6%

# Screens from PubChem.
